target: Solute carrier family 2, facilitated glucose transporter member 1 (Homo sapiens) (UniProt P11166); assay: ST_JUDE_LEISH: Cytotoxicity at 2uM final concentration against transgenic Leishmania Mexicana promastigotes LmGLUT1 that are glucose transport deficient and complemented with the human glucose transporter GLUT1. Activity is measured by DNA content using SYBR green in vitro; assay type: functional
Sequence (P11166 whole entry): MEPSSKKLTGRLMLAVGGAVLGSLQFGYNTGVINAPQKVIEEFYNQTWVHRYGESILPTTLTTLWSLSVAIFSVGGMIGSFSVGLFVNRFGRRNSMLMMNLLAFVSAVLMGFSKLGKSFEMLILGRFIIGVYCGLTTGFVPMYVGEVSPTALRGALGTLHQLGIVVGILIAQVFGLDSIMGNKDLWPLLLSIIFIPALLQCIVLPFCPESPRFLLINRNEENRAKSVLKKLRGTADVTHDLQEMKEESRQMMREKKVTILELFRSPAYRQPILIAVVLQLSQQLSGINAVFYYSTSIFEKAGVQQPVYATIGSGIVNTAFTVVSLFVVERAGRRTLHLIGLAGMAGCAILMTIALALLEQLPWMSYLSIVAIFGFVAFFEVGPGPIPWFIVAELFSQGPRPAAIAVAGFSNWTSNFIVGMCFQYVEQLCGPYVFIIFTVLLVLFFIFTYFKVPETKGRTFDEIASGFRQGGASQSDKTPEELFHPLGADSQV

Which inhibition does the source give for `O=C(C=Cc1ccc(Cl)c(Cl)c1)NCCCCCN1CCC(CCCNC(=O)c2ccc3c(c2)OCO3)CC1` here?
The inhibition was 4.5%.

Which inhibition does the source give for `Cc1cc(Br)c(OCCCON2C(=N)N=C(N)NC2(C)C)c(Br)c1` here?
Its inhibition is 2.66%.

With `COCCCNc1sc(S(=O)(=O)c2ccccc2)nc1S(=O)(=O)c1ccc(Cl)cc1` as the compound, how does the inhibition read?
The inhibition was 3.07%.

`Cc1nnc(-c2ccc3ccccc3c2)c2cn(-c3cccc([N+](=O)[O-])c3)nc12` was tested. Which inhibition did it give?
Its inhibition is 5.1%.

Which inhibition does the source give for `Cc1cccc(C)c1N1CCN(C2CCC(NC(=O)c3cc4ccccc4[nH]3)CC2)CC1` (stereo not given) here?
Its inhibition is 1.58%.

For `CC(CN(C)C)C(=O)Nc1ccc(-c2ccc(-c3nc4cc(C(F)(F)F)ccc4[nH]3)cc2)cc1` (stereo not given), which inhibition is on record?
The inhibition was 12.9%.

How did the inhibition turn out when `O=C(Nc1nc2cc(S(=O)(=O)NCCc3cccc(F)c3)ccc2n1CCCn1ccnc1)c1ccc(Cl)cc1` was run?
Its inhibition is 1.22%.

For `CCc1ccc(C2=Nn3c(nnc3-c3cccs3)SC2)cc1`, which inhibition is on record?
The inhibition was 2.35%.

How did the inhibition turn out when `CCn1ccc2c(N3CCCC3=O)cc(C(=O)N[C@@H](Cc3ccccc3)[C@H](O)CNC3CCCCC3)cc21` was run?
The inhibition was 4.2%.

With `COc1ccc(-c2cccc(NC(=O)c3ccc(C#N)cc3)c2)cc1CN1CCCN(C)CC1` as the compound, how does the inhibition read?
The inhibition was 3.34%.

Which inhibition does the source give for `COc1ccc2c(=NN=C(C)c3ccccn3)cc(C)[nH]c2c1` here?
Its inhibition is 5.68%.

Which inhibition does the source give for `COc1cc(C2CCCCC2)c(OC)cc1CC1c2cc(O)c(Cl)cc2CCN1C` (stereo not given) here?
Its inhibition is 3.83%.

`Cc1ccc(C)c(Cn2c(N3CCC(C(=O)NCc4cccs4)CC3)nc3ccccc32)c1` was tested. Which inhibition did it give?
Its inhibition is 3.18%.

For `COc1ccc2[nH]ccc(=NN=Cc3ccccc3F)c2c1`, which inhibition is on record?
The inhibition was 7.58%.

How did the inhibition turn out when `CCCCn1c(-c2ccco2)nc2c(c(=O)c3ccccc3n2C)c1=O` was run?
The inhibition was 8.79%.

For `c1ccc(Oc2ccc(Nc3nc(NCCc4c[nH]cn4)nc(NC4CCCC4)n3)cc2)cc1`, which inhibition is on record?
The inhibition was 5.3%.

`O=C(NCc1ccccc1[S+]([O-])c1ccccc1CO)C(F)(F)F` (stereo not given) was tested. Which inhibition did it give?
Its inhibition is -1.33%.

`CO/C(=C/C=C/c1cc2cc(Cl)c(Cl)cc2[nH]1)C(=O)NC1CC(C)(C)N(C)C(C)(C)C1` was tested. Which inhibition did it give?
Its inhibition is 2.45%.

How did the inhibition turn out when `COc1ccc(CNCc2cccc(-c3cccc(-c4nc5cccc(C)c5[nH]4)c3)c2)cc1` was run?
Its inhibition is 9.14%.

How did the inhibition turn out when `COc1ccc2nc(C)cc(NCc3ccc4ccccc4c3)c2c1` was run?
Its inhibition is 12.8%.

With `Cc1ccc(Nc2nc(N/N=C/c3cccc([N+](=O)[O-])c3)nc(Nc3ccccc3)n2)c(C)c1` as the compound, how does the inhibition read?
Its inhibition is 2.34%.

For `O=S(=O)(ON=C1CCc2ccccc21)c1ccc(Cl)cc1`, which inhibition is on record?
Its inhibition is 1.95%.

For `CCCCCN1CCCC(NS(=O)(=O)c2ccc(C(=O)Nc3cccc(C(F)(F)F)c3)cc2)C1` (stereo not given), which inhibition is on record?
The inhibition was 1.16%.

For `CC(C)Cc1c(O)nc(SCCN2CCOCC2)[nH]c1=O`, which inhibition is on record?
The inhibition was -0.96%.

Which inhibition does the source give for `COc1cc(NC(=O)N2CCc3ccc(OCCN4CCCCC4)cc32)cc(C(F)(F)F)c1` here?
Its inhibition is 0.69%.

How did the inhibition turn out when `CN(C)CCNc1cc(-c2ccc3ccccc3c2)nc2ccccc12` was run?
The inhibition was 1.3%.

`COc1ccc(-c2cnc(N)c(-c3ccc(O)c(OC)c3)c2)cn1` was tested. Which inhibition did it give?
Its inhibition is 0.58%.

Which inhibition does the source give for `CCNCc1ccc(-c2cccc(-c3nc4ccccc4[nH]3)c2)cc1` here?
Its inhibition is 1.09%.

Which inhibition does the source give for `CCCCCCN1CCC(NCc2cccc([N+](=O)[O-])c2)CC1` here?
Its inhibition is 3.72%.

How did the inhibition turn out when `Cn1cncc1CNCc1ccc(-c2cccc(-c3nc4ccccc4[nH]3)c2)cc1` was run?
Its inhibition is -1.06%.

For `Cc1ccc(-c2nnc(Nc3ccc(OCC(N)=O)cc3)c3ccccc23)cc1S(=O)(=O)NCC1CCCO1` (stereo not given), which inhibition is on record?
The inhibition was 1.11%.

With `O=C(NC1CC1)c1ccc(N2CCN(Cc3ccc(Cl)cc3)CC2)nc1` as the compound, how does the inhibition read?
The inhibition was 0.06%.

With `COCCn1c(-c2nc(-c3ccc(F)cc3)cnc2N)nc2ccccc21` as the compound, how does the inhibition read?
Its inhibition is 0.54%.

Which inhibition does the source give for `CC(Cc1ccc(CN(CC(N)=O)Cc2ccc(CC(C)NCCc3cccc(Cl)c3)cc2)cc1)NCCc1cccc(Cl)c1` (stereo not given) here?
The inhibition was 3.67%.

With `COc1ccc(NC(=O)[C@H](CC(C)C)Nc2cc(C)nc(NCc3ccccc3C)n2)cc1` as the compound, how does the inhibition read?
Its inhibition is 1.76%.

`C[C@H](Cc1ccc(C[C@@H](C)NCC(O)c2cc(Cl)c(N)c(Cl)c2)cc1)NCC(O)c1cc(Cl)c(N)c(Cl)c1` (stereo not given in full) was tested. Which inhibition did it give?
Its inhibition is 0.36%.

For `Cc1[nH]c2ccccc2c(=O)c1Br`, which inhibition is on record?
Its inhibition is 5.04%.

Which inhibition does the source give for `Cc1cc(F)ccc1Nc1nc(N(C)c2ccccc2)c2cc(OCCCN(C)C)ccc2n1` here?
The inhibition was 2.53%.

With `O=[N+]([O-])c1cccc(-c2ccc(C=NNc3cc(N4CCCC4)nc(N4CCCC4)n3)o2)c1` as the compound, how does the inhibition read?
The inhibition was 3.39%.

`Cc1cccc2nc(-c3cccc(-c4cccc(CNCCCN5CCCC5=O)c4)c3)[nH]c12` was tested. Which inhibition did it give?
Its inhibition is -0.74%.

target: Hexose transporter 1 (Plasmodium falciparum) (UniProt O97467); assay: ST_JUDE_LEISH: Cytotoxicity at 2uM final concentration against transgenic Leishmania Mexicana promastigotes LmPfHT that are glucose transport deficient and complemented with the Plasmodium falciparum hexose transporter. Activity is measured by DNA content using SYBR green in vitro; assay type: functional

`O=C(C=Cc1ccc(Cl)c(Cl)c1)NCCCCCN1CCC(CCCNC(=O)c2ccc3c(c2)OCO3)CC1` was tested. Which inhibition did it give?
Its inhibition is 4.24%.

`Cc1cc(Br)c(OCCCON2C(=N)N=C(N)NC2(C)C)c(Br)c1` was tested. Which inhibition did it give?
The inhibition was 4.88%.

With `COCCCNc1sc(S(=O)(=O)c2ccccc2)nc1S(=O)(=O)c1ccc(Cl)cc1` as the compound, how does the inhibition read?
Its inhibition is 3.36%.

`Cc1nnc(-c2ccc3ccccc3c2)c2cn(-c3cccc([N+](=O)[O-])c3)nc12` was tested. Which inhibition did it give?
The inhibition was 3.95%.

`Cc1cccc(C)c1N1CCN(C2CCC(NC(=O)c3cc4ccccc4[nH]3)CC2)CC1` (stereo not given) was tested. Which inhibition did it give?
The inhibition was -0.69%.

Which inhibition does the source give for `CC(CN(C)C)C(=O)Nc1ccc(-c2ccc(-c3nc4cc(C(F)(F)F)ccc4[nH]3)cc2)cc1` (stereo not given) here?
The inhibition was 11.6%.

Which inhibition does the source give for `O=C(Nc1nc2cc(S(=O)(=O)NCCc3cccc(F)c3)ccc2n1CCCn1ccnc1)c1ccc(Cl)cc1` here?
Its inhibition is 0.32%.

`CCc1ccc(C2=Nn3c(nnc3-c3cccs3)SC2)cc1` was tested. Which inhibition did it give?
Its inhibition is 1.1%.

For `CCn1ccc2c(N3CCCC3=O)cc(C(=O)N[C@@H](Cc3ccccc3)[C@H](O)CNC3CCCCC3)cc21`, which inhibition is on record?
The inhibition was 7.08%.

`COc1ccc(-c2cccc(NC(=O)c3ccc(C#N)cc3)c2)cc1CN1CCCN(C)CC1` was tested. Which inhibition did it give?
The inhibition was 2.59%.

Which inhibition does the source give for `COc1ccc2c(=NN=C(C)c3ccccn3)cc(C)[nH]c2c1` here?
Its inhibition is 9.51%.

Which inhibition does the source give for `COc1cc(C2CCCCC2)c(OC)cc1CC1c2cc(O)c(Cl)cc2CCN1C` (stereo not given) here?
The inhibition was -0.22%.

For `Cc1ccc(C)c(Cn2c(N3CCC(C(=O)NCc4cccs4)CC3)nc3ccccc32)c1`, which inhibition is on record?
Its inhibition is 4.2%.

How did the inhibition turn out when `COc1ccc2[nH]ccc(=NN=Cc3ccccc3F)c2c1` was run?
Its inhibition is 7.67%.

With `CCCCn1c(-c2ccco2)nc2c(c(=O)c3ccccc3n2C)c1=O` as the compound, how does the inhibition read?
The inhibition was 5.89%.

For `c1ccc(Oc2ccc(Nc3nc(NCCc4c[nH]cn4)nc(NC4CCCC4)n3)cc2)cc1`, which inhibition is on record?
Its inhibition is 5.86%.

Which inhibition does the source give for `O=C(NCc1ccccc1[S+]([O-])c1ccccc1CO)C(F)(F)F` (stereo not given) here?
The inhibition was -0.32%.

How did the inhibition turn out when `CO/C(=C/C=C/c1cc2cc(Cl)c(Cl)cc2[nH]1)C(=O)NC1CC(C)(C)N(C)C(C)(C)C1` was run?
Its inhibition is 0.74%.

How did the inhibition turn out when `COc1ccc(CNCc2cccc(-c3cccc(-c4nc5cccc(C)c5[nH]4)c3)c2)cc1` was run?
Its inhibition is 8.38%.

With `COc1ccc2nc(C)cc(NCc3ccc4ccccc4c3)c2c1` as the compound, how does the inhibition read?
Its inhibition is 9.9%.

`Cc1ccc(Nc2nc(N/N=C/c3cccc([N+](=O)[O-])c3)nc(Nc3ccccc3)n2)c(C)c1` was tested. Which inhibition did it give?
The inhibition was 1.33%.

For `O=S(=O)(ON=C1CCc2ccccc21)c1ccc(Cl)cc1`, which inhibition is on record?
The inhibition was -0.07%.

How did the inhibition turn out when `CCCCCN1CCCC(NS(=O)(=O)c2ccc(C(=O)Nc3cccc(C(F)(F)F)c3)cc2)C1` (stereo not given) was run?
Its inhibition is 2.32%.

Which inhibition does the source give for `CC(C)Cc1c(O)nc(SCCN2CCOCC2)[nH]c1=O` here?
The inhibition was 1.54%.

How did the inhibition turn out when `COc1cc(NC(=O)N2CCc3ccc(OCCN4CCCCC4)cc32)cc(C(F)(F)F)c1` was run?
The inhibition was 1.18%.

For `CN(C)CCNc1cc(-c2ccc3ccccc3c2)nc2ccccc12`, which inhibition is on record?
The inhibition was 2.94%.

`COc1ccc(-c2cnc(N)c(-c3ccc(O)c(OC)c3)c2)cn1` was tested. Which inhibition did it give?
Its inhibition is 0.38%.

For `CCNCc1ccc(-c2cccc(-c3nc4ccccc4[nH]3)c2)cc1`, which inhibition is on record?
The inhibition was 1.16%.

For `CCCCCCN1CCC(NCc2cccc([N+](=O)[O-])c2)CC1`, which inhibition is on record?
The inhibition was 5.68%.

With `Cn1cncc1CNCc1ccc(-c2cccc(-c3nc4ccccc4[nH]3)c2)cc1` as the compound, how does the inhibition read?
Its inhibition is -1.22%.

Which inhibition does the source give for `Cc1ccc(-c2nnc(Nc3ccc(OCC(N)=O)cc3)c3ccccc23)cc1S(=O)(=O)NCC1CCCO1` (stereo not given) here?
The inhibition was 3.81%.

`O=C(NC1CC1)c1ccc(N2CCN(Cc3ccc(Cl)cc3)CC2)nc1` was tested. Which inhibition did it give?
The inhibition was -0.23%.

Which inhibition does the source give for `COCCn1c(-c2nc(-c3ccc(F)cc3)cnc2N)nc2ccccc21` here?
Its inhibition is -2.08%.

For `CC(Cc1ccc(CN(CC(N)=O)Cc2ccc(CC(C)NCCc3cccc(Cl)c3)cc2)cc1)NCCc1cccc(Cl)c1` (stereo not given), which inhibition is on record?
Its inhibition is -0.2%.

How did the inhibition turn out when `COc1ccc(NC(=O)[C@H](CC(C)C)Nc2cc(C)nc(NCc3ccccc3C)n2)cc1` was run?
The inhibition was 2.18%.

For `C[C@H](Cc1ccc(C[C@@H](C)NCC(O)c2cc(Cl)c(N)c(Cl)c2)cc1)NCC(O)c1cc(Cl)c(N)c(Cl)c1` (stereo not given in full), which inhibition is on record?
The inhibition was 0.31%.

With `Cc1[nH]c2ccccc2c(=O)c1Br` as the compound, how does the inhibition read?
Its inhibition is 5.06%.

With `Cc1cc(F)ccc1Nc1nc(N(C)c2ccccc2)c2cc(OCCCN(C)C)ccc2n1` as the compound, how does the inhibition read?
The inhibition was 3.15%.

Which inhibition does the source give for `O=[N+]([O-])c1cccc(-c2ccc(C=NNc3cc(N4CCCC4)nc(N4CCCC4)n3)o2)c1` here?
Its inhibition is 3.17%.

How did the inhibition turn out when `Cc1cccc2nc(-c3cccc(-c4cccc(CNCCCN5CCCC5=O)c4)c3)[nH]c12` was run?
Its inhibition is -0.59%.
